Out of some 300,000 compounds screened, about 950 (0.32%) were called active.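 How the source made its calls: active means mean activation of at least 10% of the iron chelator positive control signal, with at least half of replicates also reaching 10%; inconclusive means mean and replicate majority disagree about reaching 10%; inactive means mean and most replicates under 10%.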 Many of the other results were omitted from the sample, so actives are more common in it than they were.

The test is described as follows: HIF pathway transcriptional activators, primary screen, cell-based, U2OS HRE-luciferase, luminescence (AID 1910). To be noted: U2OS HRE-luciferase reporter, hits give high values, screened at 7.5 µM (by protocol), normalized: DMSO 0%, desferrioxamine 100%.
On to `COc1cccc(/C=N/NC(=O)c2[nH]nc3c2CCc2ccccc2-3)c1O`, for which the activation is 46.5% (active). For `Oc1ccc(/C=N/Nc2nc(-c3ccccc3F)nc3ccccc23)c(O)c1`, the activation is 0.0261% (inactive).

`CCCCn1c(N)c(N(CC(C)C)C(=O)C2CSC3(C)CCC(=O)N23)c(=O)[nH]c1=O` (stereo not given): the activation was 0.199% (inactive). The value for `O=C1CCCN2N=C(SCC(=O)Nc3ccc(Br)cc3)SC2=N1` was 20.5% (active); that for `COc1ccc(CCNC(=O)CSc2nc(-c3ccc(OC)c(OC)c3)ccc2C#N)cc1` was 225% (active); that for `Cc1ccc(C(C)NC(=O)Cn2nc(C)c([N+](=O)[O-])c2C)cc1` (stereo not given) was -0.456% (inactive). The value for `COc1cc(OC)cc(C(=O)NNC(=O)CNC(=O)c2ccc(Br)o2)c1` was 0.191% (inactive). For the compound `CC(C)C(O)C1CCN(Cc2nc(Cc3ccccc3Cl)no2)CC1` (stereo not given), the activation was 0.0858% (inactive). For `Oc1ccc(CN2CCN(c3ncccn3)CC2)cc1`, the activation was -0.81% (inactive). With `CCOc1ccccc1OCC(=O)Nc1ccccc1C(=O)NC1CC1`, the activation is 0.735% (inactive). For the compound `COc1ccc(C(=O)Nc2ccc(C(=O)NCC3CCCO3)cc2)c(OC)c1OC` (stereo not given), the activation was -3.72% (inactive). On to `COc1cc(CN2CCC(C(N)=O)CC2)ccc1OCc1ccccc1`, for which the activation is 5.51% (inactive). As for `CN1CCN(c2ncc3c(n2)CC(c2ccccc2F)CC3=O)CC1` (stereo not given), the activation was -0.449% (inactive). The value for `Cc1cc(Oc2ccccc2)nc(N2CCOCC2)n1` was 686% (active); that for `O=C(COc1coc(CN2CCN(c3ccccc3F)CC2)cc1=O)N1CCc2ccccc21` was 0.2% (inactive); that for `CCN(CCO)C(=S)Nc1cc(C(=O)OC)ccc1C(=O)OC` was -0.0671% (inactive).

`COc1ccc(C#Cc2c(-c3ccc(OC)cc3)oc3ccc(-c4ccc5c(c4)OCO5)cc23)cc1`: the activation was 2.6% (inactive). For the compound `CC1CN(C(=O)COC(=O)c2cccc(NS(=O)(=O)c3ccccc3)c2)CC(C)O1` (stereo not given), the activation was -0.538% (inactive). Turning to `c1ccc(NCc2cccc3ccccc23)nc1`, the activation was -34.2% (inactive).

`O=C(COc1coc(CN2CCN(c3ccccc3)CC2)cc1=O)Nc1ccccc1F`: the activation was 0.427% (inactive).

In the case of `O=C(CSc1ccc(/C=N/NC(=O)c2cccc(F)c2)o1)Nc1ccccc1`, the activation is 0.0126% (inactive). `Oc1ccc2ccccc2c1N=Nc1nccs1`: the activation is 68.6% (active).

`CCOC(=O)c1cc(C(C)C)sc1NC(=O)COC(=O)c1nccnc1N`: the activation is -0.0851% (inactive). As for `Cc1nc(-c2ccc(F)cc2)c(CC(=O)Nc2cc(S(=O)(=O)N3CCCCC3)ccc2C)s1`, the activation is -0.206% (inactive).

With `COc1cc(OC)nc(S(C)(=O)=O)n1`, the activation was 0.158% (inactive). With `CCN1CCN(C(=O)N(Cc2ccc(Cl)cc2)S(=O)(=O)c2ccc(C)cc2)CC1`, the activation was 1.75% (inactive).

As for `CC(C)(C)c1ccc(C(=O)N2CCC(C(=O)N3CCCCC3)CC2)cc1`, the activation was -0.293% (inactive). The value for `C/C(=N\NC(=O)Cc1ccccc1[N+](=O)[O-])c1cccnc1` was 0.0865% (inactive); that for `CC(=O)N1CCc2c(sc(NC(=O)CCS(=O)(=O)c3ccc(C)cc3)c2C(N)=O)C1` was -0.0953% (inactive). In the case of `Cc1cc(C)c(C)c(S(=O)(=O)Nc2cccnc2)c1C`, the activation is -0.0811% (inactive). The value for `CC(NC(=O)c1cc(-c2ccccc2)on1)c1ccccc1` (stereo not given) was 0.0998% (inactive); that for `N[C@@H](Cc1ccccc1)C(=O)N1CCOCC1` was 1.05% (inactive); that for `CC(C(=O)N1CCOCC1)N1c2cccc3cccc(c23)S1(=O)=O` (stereo not given) was 163% (active). On to `COc1cc(CNC2CCCC2)c(Br)cc1OCc1ccccc1`, for which the activation is -0.706% (inactive).

As to `Cc1ccccc1OCC(=O)Nc1ccc2c(c1)ncn2C`, the activation is 1.83% (inactive). Take `CCOc1ccc(N(CC(=O)OC)S(=O)(=O)c2c(C)noc2C)cc1`: the activation is -0.196% (inactive). As to `CCNS(=O)(=O)c1ccc(NC(=O)c2cncc(Br)c2)cc1`, the activation is 94.2% (active).

Consider `COc1ccc(N(CC(=O)Nc2cc(OC)ccc2OC)S(=O)(=O)c2c(C)noc2C)cc1`, for which the activation is 10.1% (active). `O=C(Cc1ccc(Br)cc1)NCCc1ccccc1`: the activation is 0.0277% (inactive). The value for `Cc1ccc(OCC(=O)NC(C)c2ccccc2)c([N+](=O)[O-])n1` (stereo not given) was -1.24% (inactive); that for `Cn1cnc2c1c(=O)n(Cc1ccccc1C#N)c(=O)n2C` was -28% (inactive); that for `CC1CC(C)CN(CCCNC(=O)Cn2ncc3c([nH]c4ccccc43)c2=O)C1` (stereo not given) was -0.555% (inactive). Regarding `Fc1ccc(-c2ccc(NCCN3CCOCC3)nn2)cc1`, the activation was 3.51% (inactive).

With `CC(C)COc1ccc(C(=O)OCC(=O)NCCC2=CCCCC2)cc1`, the activation is 0.818% (inactive). In the case of `O=C(CSCc1ccc(Br)cc1)Nc1ccc(S(=O)(=O)N2CCCCCC2)cc1` it was -0.637% (inactive); in that of `CCCCn1c(N)c(N(CCOC)C(=O)COc2c(C)cccc2C)c(=O)[nH]c1=O`, -0.338% (inactive). The value for `Oc1c(CN2CCN(c3ccc(F)cc3)CC2)cc(Cl)c2cccnc12` was 57.7% (active).

Consider `O=C(N/N=C/c1ccccc1O)C1CCCC1`, for which the activation was 0.236% (inactive). Regarding `COc1ccccc1C(=O)Nc1ccc(NC(=O)c2ccco2)c(C)c1`, the activation is 0.062% (inactive). As to `COc1ccc(C(=O)N2CCC(C(=O)Nc3ccc(C)cc3)CC2)cc1`, the activation is 0.165% (inactive).

As for `O=C(Nc1ccc(S(=O)(=O)Nc2ncccn2)cc1)c1cncc(Br)c1`, the activation was -1.84% (inactive). With `CS(=O)(=O)n1nc(-c2ccccc2)nc1NCc1ccco1`, the activation was 16.1% (active). For `Cc1cccc(N=C2SC(C)CN2C(=O)CN2C(=O)NC3(CCCC3)C2=O)c1` (stereo not given), the activation is 0.348% (inactive).

`O=C(CCCO)N/N=C/c1cc(Br)ccc1O`: the activation is -1.18% (inactive). Turning to `Cc1nc2nc3c(cn2n1)C(=O)CC(c1ccccc1)C3` (stereo not given), the activation is 842% (active). Regarding `COc1cc(-c2nnc(NC(=O)C3=COCCO3)o2)cc(OC)c1OC`, the activation was -0.75% (inactive).

With `O=C(N/N=C/c1ccccc1O)/C(=C/c1ccccc1)CCO`, the activation is 31.1% (active). In the case of `N#CC1(NC(=O)COC(=O)Cc2n[nH]c(=O)c3ccccc23)CCCCC1` it was 1.1% (inactive); in that of `CC(NC(=O)c1ccccc1SCC(=O)N1CCCC1)c1ccccc1` (stereo not given), -0.504% (inactive). `O=C(c1ccc(F)cc1)N1CCC(C(=O)N2CCN(S(=O)(=O)c3ccccc3Br)CC2)CC1`: the activation is 1.51% (inactive). On to `COc1ccccc1CCNS(=O)(=O)c1cc2c3c(c1)C(C)C(=O)N3CCC2` (stereo not given), for which the activation was 80.8% (active).

As to `Cc1ccc(S(=O)(=O)N2CCN(C(=O)c3ccccc3-c3nc4ccccc4s3)CC2)c(C)c1`, the activation was -37.1% (inactive). The value for `O=[N+]([O-])c1ccc(O)c(/C=N/Nc2ccccc2[N+](=O)[O-])c1` was 1.42% (inactive); that for `CC1(C)CC(=O)C(C=NCCN2CCN(C(=S)Nc3cccc(Cl)c3)CC2)=C(O)C1` was 233% (active); that for `Cc1cc(Nc2ccc(Cl)cc2)nc(N2CCOCC2)n1` was 0.664% (inactive).

Consider `C=CCC1(C(=O)N(C)Cc2ccccc2)CCN(C(=O)OC(C)(C)C)CC1`, for which the activation was -0.424% (inactive). In the case of `CCOC(=O)c1ccc(NC(=O)c2c(NCc3ccccc3)[nH]c(=O)[nH]c2=O)cc1`, the activation is 0.835% (inactive). Consider `Cc1nc(-c2ccccc2)sc1C1(C)CC(c2cccnc2)=NO1` (stereo not given), for which the activation was 5.85% (inactive). Regarding `COc1ccc(O)c(/C=N/N=C/c2cccc([N+](=O)[O-])c2)c1`, the activation was -2.34% (inactive).

Turning to `CC(CN1CCCCC1)OC(=O)c1ccccc1Cl` (stereo not given), the activation was -0.0657% (inactive). As for `COc1ccc(NC(=O)NCCN2CCN(c3ccc(C)cc3)CC2)c(Cl)c1`, the activation is 2.29% (inactive). For `CN(Cc1cnccn1)C(=O)c1cc(COc2cccc(C(F)(F)F)c2)on1`, the activation was -2.19% (inactive). In the case of `O=C(NCCCN1CCOCC1)c1cc(-c2ccc(Cl)cc2)on1` it was -0.141% (inactive); in that of `Cc1c(Cl)c([N+](=O)[O-])nn1Cc1ccc(C(=O)N/N=C\c2cc(Cl)ccc2O)o1`, 49.6% (active).

As to `Nc1nonc1-n1nnc(C(=O)N/N=C/c2ccccc2O)c1CN1CCCC1`, the activation was -0.146% (inactive). Consider `CN1CCCC(OC(=O)COc2ccc(Br)cc2)C1` (stereo not given), for which the activation was -0.189% (inactive). Take `Cn1ccnc1-c1nnn(-c2ccc(F)cc2)n1`: the activation was 2.61% (inactive). As for `COc1ccc2c(c1)O/C(=C\c1ccccc1O)C2=O`, the activation was 3.88% (inactive). `CCCN(CCC)C(=S)Nc1cc(C(=O)OC)ccc1C(=O)OC`: the activation was 166% (active). With `COc1ccc(-c2cc(C(F)(F)F)nc(SCC(=O)Nc3ccc4c(c3)OCO4)n2)cc1OC`, the activation was -1.49% (inactive). As for `O=C1NC(c2ccccc2)Oc2ccccc21` (stereo not given), the activation is -0.318% (inactive). For `O=C(Nc1ncccc1O)c1ccc(S(=O)(=O)N2CCCC2)cc1`, the activation was 4.15% (inactive).

On to `Oc1ccc(/C=N/Nc2ccc(C(F)(F)F)cn2)cc1O`, for which the activation is 2.36% (inactive). In the case of `CCN(CC(=O)Nc1cc(Cl)ccc1C)C(=O)Cn1c(=O)cnc2ccccc21` it was -0.594% (inactive); in that of `CC(OC(=O)CCCc1c[nH]c2ccccc12)C(=O)Nc1ccc(S(N)(=O)=O)cc1` (stereo not given), 0.134% (inactive); in that of `CCN(CC)c1ccc(/C=N/Nc2nc(C)cc(C)n2)c(O)c1`, 1.77% (inactive). For `COc1cc(N)c(Cl)cc1C(=O)OCC(=O)c1ccc2c(c1)NC(=O)CO2`, the activation is 0.0757% (inactive).

Turning to `O=C(NCCCn1ccnc1)c1cc(-c2ccccc2)on1`, the activation was 35.8% (active).

Turning to `CC(C)N(c1ccccc1)c1ncnc(NCCC(=O)O)c1[N+](=O)[O-]`, the activation is 173% (active). Turning to `COc1ccccc1C1=CC(=O)CCC1`, the activation is 0.17% (inactive).

On to `Cc1ccc(SCc2c(C(=O)N/N=C/C3CC=CCC3)nnn2-c2nonc2N)cc1` (stereo not given), for which the activation was 0.655% (inactive). For `Cc1ccc(NC(=O)COC(=O)CNC(=O)c2ccc(Cl)cc2Cl)cc1S(=O)(=O)N1CCOCC1`, the activation was -0.357% (inactive). Regarding `CC(=O)c1nn(-c2ccc(C)cc2)cc1C(=O)c1cccc(Br)c1`, the activation is -0.49% (inactive). With `Cc1ccc(/C=N/NC(=O)CSc2ccccn2)o1`, the activation is -0.331% (inactive). In the case of `C/C(=N\NC(=O)Cc1ccc(Cl)cc1)c1ccccn1` it was 17.7% (active).
